Assay results from PubChem BioAssay (NCATS).
Records with an inconclusive call do not appear. Active and inactive are the calls of the source. Unless noted, calls come from the whole dose curve; as a rule, active = well fitted cell-killing curve with a large enough effect; inconclusive = small, poorly fitted or top-dose-only effect; inactive = flat fitted curve, though single readings scatter.

Key:
[1] = Cell Viability - LYMP2-025 (AID 976);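 note: series mostly up to about 92 µM; plate controls were DMSO only for no effect and tetraoctylammonium bromide control for full effect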
Outline: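 Seed 2500 LYMP2-025 cells/well; 5 hr at 37 C; add compound; 24 hr at 37 C; add CellTiter-Glo; 30 min RT; read luminescence. AC50 from Hill-modelled concentration-response.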

[2] = Cell Viability - LYMP2-002 (AID 977);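 note: series mostly up to about 92 µM; plate controls were DMSO only for no effect and 92 µM tetraoctylammonium bromide for full effect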
Outline: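 Luminescent ATP readout (CellTiter-Glo, 30 min room temperature) after 24 h compound exposure at 37 C of a human lymphoblastoid line, 2500 cells/well. AC50 values derived by standard Hill fitting of qHTS concentration-response data.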

[3] = Cell Viability - LYMP2-007 (AID 979);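 note: cells exposed to compound for 24 h before reading; 0% = DMSO only and the negative end = 92 µM tetraoctylammonium bromide; nearly all actives have a fitted effect of over 60% in size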
Outline: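 Luminescent ATP signal (CellTiter-Glo) serves as the viability read-out after 24 hr compound treatment of lymphoblastoid cells in complete medium at 37 C. Concentration-response data were fitted to the Hill equation to give AC50 values.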

[4] = Cell Viability - LYMP2-008 (AID 980); note: % is set by controls: 0 for no effect and ±100 for the full control effect; nearly all actives have a fitted effect of over 60% in size
Outline: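 qHTS, human lymphoblastoid line, 2500 cells/well; 5 hr preincubation, 24 hr compound, 37 C. CellTiter-Glo ATP luminescence. AC50 via Hill equation. Tetraoctylammonium bromide positive control.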

[5] = Cell Viability - LYMP2-010 (AID 981); note: % is set by controls: 0 for no effect and ±100 for the full control effect; nearly all actives have a fitted effect of over 55% in size
Outline: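 Luminescent ATP signal (CellTiter-Glo) served as the viability read-out. Cells of the human lymphoblastoid line were treated with compound over a concentration range for 24 hours at 37 C, and AC50 values came from Hill-equation modeling.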

[6] = Cell Viability - LYMP2-012 (AID 982);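 note: cellular ATP by luciferase luminescence where a drop means cytotoxicity; cells exposed to compound for one day before reading; 0% = DMSO only and full loss = 92 µM tetraoctylammonium bromide; nearly all actives have a fitted effect of over 55% in size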
[7] = Cell Viability - LYMP2-014 (AID 983);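 note: series mostly up to about 92 µM; plate controls were DMSO only for no effect and 92 µM tetraoctylammonium bromide for full effect; nearly all actives have a fitted effect of over 50% in size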
Outline: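 Luminescent ATP signal (CellTiter-Glo, 30 min at room temperature) serves as the viability read-out after 24 hr compound exposure at 37 C. Cells were seeded at 2500 per well and settled 5 hr beforehand.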

[8] = Cell Viability - LYMP2-016 (AID 984); note: % is set by controls: 0 for no effect and ±100 for the full control effect; nearly all actives have a fitted effect of over 55% in size
Outline: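 Acute toxicity in a Coriell human lymphoblastoid line is scored as loss of intracellular ATP over 24 h of treatment in complete medium. CellTiter-Glo signal is fitted across concentrations with the Hill equation to give AC50.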

[9] = Cell Viability - LYMP2-018 (AID 985);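 note: plate controls were DMSO only for no effect and tetraoctylammonium bromide at 92 µM for full effect; nearly all actives have a fitted effect of over 50% in size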
Outline: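 Luminescent ATP signal (CellTiter-Glo, read after 30 min at room temperature) reports viable cells after 24 hr compound treatment at 37 C. Concentration-response data were fitted to the standard Hill equation for AC50.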

[10] = Cell Viability - LYMP2-020 (AID 986);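 note: series mostly up to about 92 µM; plate controls were DMSO only for no effect and tetraoctylammonium bromide at 92 µM for full effect; nearly all actives have a fitted effect of over 55% in size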
Outline: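 Luminescent ATP signal (CellTiter-Glo, 30 min at room temperature) is the read-out after 24 h compound treatment of lymphoblastoid cells at 37 C. AC50 values come from Hill-equation fits across concentrations.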

[11] = Cell Viability - LYMP2-022 (AID 987)
Outline: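 qHTS: human lymphoblastoid cells 2500/well; 5 hr 37 C; cpd added; 24 hr 37 C; CellTiter-Glo, 30 min RT; luminescence. AC50 via Hill fit; tetraoctylammonium bromide positive ctrl.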

[12] = Cell Viability - LYMP2-024 (AID 988);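 note: plate controls were DMSO only for no effect and 92 µM tetraoctylammonium bromide for full effect; nearly all actives have a fitted effect of over 60% in size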
Outline: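 Steps: seed 2500 cells/well, 5 hr 37 C; add compound, 24 hr 37 C; add CellTiter-Glo, 30 min room temperature; read luminescence. AC50 derived by Hill modelling of concentration-dependent ATP loss.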

[13] = Cell Viability - LYMP2-026 (AID 989); note: % is set by controls: 0 for no effect and ±100 for the full control effect; nearly all actives have a fitted effect of over 50% in size
Outline: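 Luminescent ATP signal (CellTiter-Glo, 30 min room temperature) measures viable lymphoblastoid cells after 24 hr compound treatment at 37 C. Decreased ATP reflects acute toxicity; AC50 values come from Hill-equation modeling.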

[14] = Cell Viability - LYMP1-002 - Assay at 40 hr (AID 994);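 note: 0% = DMSO only and full inhibition = 92 µM tetraoctylammonium bromide; nearly all actives have a fitted effect of over 60% in size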
Outline: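 Luminescent ATP signal served as the viability readout, with decreases taken as toxicity. Cells were treated with compounds across a concentration range for 40 hours at 37 C, and AC50 values came from standard Hill modeling.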

[15] = qHTS Assay for Identification of Small Molecule Inducers of Hypoxia Response (AID 2120; active = well fitted curve in the direction sought with a large enough effect in the signal ratio, with a control signal flat, not every such curve was filed as active; the % refers to the signal ratio; note: 0% is about no effect)
Outline: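 ME-180 HRE-bla cells plated in Opti-MEM/0.5% dialyzed FBS, rested 4-5 h, then dosed with compound titrations by pin tool. After 17 h at 37 degrees C, CCF4 dye loaded 2.5 h at RT; 460/530 nm ratio gave %Activity and AC50.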

[16] = molecular target: Estrogen receptor (Homo sapiens) (UniProt P03372); assay: qHTS assay for small molecule agonists of estrogen receptor alpha signaling (AID 588514; calls by dose curve;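 note: 0% = vehicle only and 100% = reference agonist; nearly all actives have a fitted effect of over 70% in size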)
Outline: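 Cells were plated at 5000/well, incubated 4 hrs at 37 C, dosed with compound titration series, incubated 18 hrs at 37 C, loaded with CCF4 dye for 2 hrs at RT, then fluorescence was read.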

[17] = Cell Viability - LYMP2-006 (AID 978)
Outline: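 Concentration-dependent loss of intracellular ATP in a human lymphoblastoid line after 24 hr treatment at 37 C was measured by CellTiter-Glo luminescence, with AC50 values obtained from standard Hill-equation modelling.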

[18] = Cell Viability - LYMP1-002 - Assay at 24 hr (AID 993); note: % is set by controls: 0 for no effect and ±100 for the full control effect
Outline: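 Cells plated 2500/well, 5 hr 37 C; compounds added, 24 hr 37 C; CellTiter-Glo added, 30 min RT; luminescence read. Tetraoctylammonium bromide positive control. Hill-equation AC50.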

[19] = molecular target: Androgen receptor (Homo sapiens) (UniProt P10275); assay: qHTS assay for small molecule agonists of androgen receptor signaling (AID 588515; active = well fitted curve in the direction sought with a large enough effect in the signal ratio, with a control signal flat; the % refers to the signal ratio; note: % is set by controls: 0 for no effect and ±100 for the full control effect); conditions: AR-UAS-bla HEK293, beta-lactamase ratio, agonist 16 h; active compounds read high
Outline: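 EC50 and efficacy came from Hill fits of titrations (up to 92 uM) normalized to 30 nM R1881 as 100% and DMSO as 0%. Compound exposure was 16 h at 37 C on AR-UAS-bla HEK293 cells, with a 405/460/530 nm CCF4 fluorescence read.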

Androgen receptor (Homo sapiens), sequence (P10275 whole entry, looked up): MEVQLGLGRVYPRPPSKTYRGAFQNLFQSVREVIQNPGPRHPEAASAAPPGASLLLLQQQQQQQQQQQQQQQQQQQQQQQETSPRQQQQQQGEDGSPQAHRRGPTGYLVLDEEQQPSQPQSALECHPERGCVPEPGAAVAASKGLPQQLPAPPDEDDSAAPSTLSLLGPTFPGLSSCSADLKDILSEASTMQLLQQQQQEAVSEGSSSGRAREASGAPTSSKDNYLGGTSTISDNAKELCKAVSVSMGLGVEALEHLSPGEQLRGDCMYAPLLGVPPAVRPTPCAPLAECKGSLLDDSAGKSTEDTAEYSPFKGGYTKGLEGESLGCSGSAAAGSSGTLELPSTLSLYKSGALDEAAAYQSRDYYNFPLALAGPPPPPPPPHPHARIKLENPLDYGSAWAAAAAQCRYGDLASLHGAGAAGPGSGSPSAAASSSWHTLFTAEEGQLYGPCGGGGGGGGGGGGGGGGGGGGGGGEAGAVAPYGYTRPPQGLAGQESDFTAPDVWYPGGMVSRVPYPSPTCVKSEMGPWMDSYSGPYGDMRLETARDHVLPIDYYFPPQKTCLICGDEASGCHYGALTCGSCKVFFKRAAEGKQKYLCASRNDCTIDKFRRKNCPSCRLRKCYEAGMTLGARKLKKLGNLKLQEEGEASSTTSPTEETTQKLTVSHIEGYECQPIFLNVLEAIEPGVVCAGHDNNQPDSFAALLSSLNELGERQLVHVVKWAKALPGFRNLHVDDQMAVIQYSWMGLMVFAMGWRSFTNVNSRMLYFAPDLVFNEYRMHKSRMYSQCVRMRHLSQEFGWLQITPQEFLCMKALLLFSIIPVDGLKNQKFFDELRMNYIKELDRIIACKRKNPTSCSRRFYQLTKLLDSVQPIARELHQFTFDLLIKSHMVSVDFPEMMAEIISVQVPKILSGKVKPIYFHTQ
Estrogen receptor (Homo sapiens), sequence (P03372 whole entry, looked up): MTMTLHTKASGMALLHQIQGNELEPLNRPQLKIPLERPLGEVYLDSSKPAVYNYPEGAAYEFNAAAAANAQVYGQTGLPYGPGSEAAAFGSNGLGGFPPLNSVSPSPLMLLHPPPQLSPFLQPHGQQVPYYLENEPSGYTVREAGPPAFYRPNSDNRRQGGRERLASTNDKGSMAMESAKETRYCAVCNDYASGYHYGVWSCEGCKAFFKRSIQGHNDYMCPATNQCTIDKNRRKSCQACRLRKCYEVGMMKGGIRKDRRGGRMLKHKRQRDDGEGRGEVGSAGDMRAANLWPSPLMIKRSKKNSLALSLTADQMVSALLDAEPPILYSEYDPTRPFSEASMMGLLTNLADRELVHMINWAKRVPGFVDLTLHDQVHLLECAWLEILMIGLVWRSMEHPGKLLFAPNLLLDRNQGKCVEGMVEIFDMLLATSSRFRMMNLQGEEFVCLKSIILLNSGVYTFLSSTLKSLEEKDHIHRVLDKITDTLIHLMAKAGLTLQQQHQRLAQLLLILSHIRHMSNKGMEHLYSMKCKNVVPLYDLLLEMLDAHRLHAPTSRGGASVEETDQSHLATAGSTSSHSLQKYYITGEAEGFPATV

C=Cc1ccc(C=C)cc1
inactive: Potency [1] | Potency [2] | Potency [3] | Potency [4] | Potency [5] | Potency [6] | Potency [7] | Potency [8] | Potency [9] | Potency [10] | Potency [11] | Potency [12] | outcome [13] | Potency [14] | outcome [15] | Potency [16]

Nc1ccccc1[N+](=O)[O-]
inactive: Potency [1] | Potency [2] | Potency [17] | Potency [3] | Potency [4] | Potency [5] | Potency [6] | Potency [7] | Potency [8] | Potency [9] | Potency [10] | Potency [11] | Potency [12] | outcome [13] | Potency [18] | Potency [14] | outcome [15]

C1CCOC1
inactive: Potency [1] | Potency [2] | Potency [17] | Potency [3] | Potency [4] | Potency [5] | Potency [6] | Potency [7] | Potency [8] | Potency [9] | Potency [10] | Potency [11] | Potency [12] | outcome [13] | Potency [18] | Potency [14] | outcome [15]

O=C1OC(=O)c2c(Br)c(Br)c(Br)c(Br)c21
inactive: Potency [1] | Potency [2] | Potency [17] | Potency [3] | Potency [4] | Potency [5] | Potency [6] | Potency [7] | Potency [8] | Potency [9] | Potency [10] | Potency [11] | Potency [12] | outcome [13] | Potency [18] | Potency [14] | outcome [15]

Cc1ccc(Cl)cc1N
inactive: Potency [1] | Potency [2] | Potency [17] | Potency [3] | Potency [4] | Potency [5] | Potency [6] | Potency [7] | Potency [8] | Potency [9] | Potency [10] | Potency [11] | Potency [12] | outcome [13] | Potency [18] | Potency [14] | outcome [15]

Cc1c(C(=O)O)cccc1[N+](=O)[O-]
inactive: Potency [1] | Potency [2] | Potency [17] | Potency [3] | Potency [4] | Potency [5] | Potency [6] | Potency [7] | Potency [8] | Potency [9] | Potency [10] | Potency [11] | Potency [12] | outcome [13] | Potency [18] | Potency [14] | outcome [15] | activation [19] -4.24%

CC(=O)C1(C)CC2=C(CCCC2(C)C)CC1C (stereo unspecified)
inactive: Potency [1] | Potency [2] | Potency [3] | Potency [4] | Potency [5] | Potency [7] | Potency [8] | Potency [9] | Potency [10] | Potency [11] | Potency [12] | Potency [18] | Potency [14] | outcome [15] | activation [19] -4.48%

c1ccc2[nH]cnc2c1
inactive: Potency [1] | Potency [2] | Potency [17] | Potency [3] | Potency [4] | Potency [5] | Potency [6] | Potency [7] | Potency [8] | Potency [9] | Potency [10] | Potency [11] | Potency [12] | outcome [13] | Potency [18] | Potency [14] | outcome [15]

O=[N+]([O-])c1c(Cl)cc(Cl)cc1Cl
inactive: Potency [1] | Potency [2] | Potency [17] | Potency [3] | Potency [4] | Potency [5] | Potency [6] | Potency [7] | Potency [8] | Potency [9] | Potency [10] | Potency [11] | Potency [12] | outcome [13] | Potency [18] | Potency [14] | outcome [15]

CC1CCC2CC1C2(C)C (stereo unspecified)
inactive: Potency [1] | Potency [2] | Potency [17] | Potency [3] | Potency [4] | Potency [5] | Potency [6] | Potency [7] | Potency [8] | Potency [9] | Potency [10] | Potency [11] | Potency [12] | outcome [13] | Potency [18] | Potency [14] | outcome [15]

CC(=O)CC(C)C
inactive: Potency [1] | Potency [2] | Potency [17] | Potency [3] | Potency [4] | Potency [5] | Potency [6] | Potency [8] | Potency [9] | Potency [10] | Potency [11] | Potency [12] | outcome [13] | Potency [18] | Potency [14] | outcome [15] | activation [19] 2.1%

O=[N+]([O-])c1cc(C(F)(F)F)ccc1Cl
inactive: Potency [1] | Potency [2] | Potency [17] | Potency [5] | Potency [6] | Potency [7] | Potency [8] | Potency [9] | Potency [10] | Potency [11] | Potency [12] | outcome [13] | Potency [18] | Potency [14] | outcome [15] | activation [19] 13.2%
